Assay outcomes from PubChem.
This is a sample that favours compounds with a hit; in the whole collection about 18% have one here.
IL1B secr inh: inhibitors of inflammasome signaling (IL-1 beta secretion). AID 743279. activity change, % at 57.5 µM. THP-1 LPS/ATP IL-1B secretion, AlphaLISA, 16 h; active compounds read low. 4.7% of 360,000 active; in the data active = activity change below about -50%; inconclusive = mostly about -30% to -49%
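THP-1 cells pretreated 1 hr with compounds (up to 57.5 uM final), then stimulated with LPS (250 ng/mL final) plus ATP (1.25 mM final); secreted IL-1B measured by AlphaLISA after 16 hr, decreased signal indicating inhibition.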
DT40 TDP1 no CPT: qHTS for Inhibitors of human tyrosyl-DNA phosphodiesterase 1 (TDP1): qHTS in cells in absence of CPT | DT40 Tdp1-/- hTDP1 cells, no CPT, ATP luminescence, 48 h | Potency, µM (doses to about 46.2 µM), most hits filed as inhibitors | 15% of 420,000 active | AID 686978, 2013; also: nearly all actives have a fitted effect of over 55% in size
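Chicken DT40 Tdp1-/- cells complemented with human TDP1, screened without camptothecin (DMSO vehicle only), 400 cells/well. Compounds pin-transferred, cells incubated at 37 °C for at least 48 hr. Growth read as ATP-dependent luminescence (CellTiter-Glo, 30 min at RT).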
TDP1 cell CPT: DT40-hTDP1 cell growth loss with CPT | chicken DT40 Tdp1-/-;hTDP1 cells + 20 nM CPT, ATP luminescence, 48 h | Potency, µM (top dose mostly 46.2 µM), most hits filed as inhibitors | 12% of 420,000 active | AID 686979; also: nearly all actives have a fitted effect of over 55% in size
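Chicken DT40 Tdp1-/- cells stably complemented with human TDP1 were seeded at 400 cells/well in medium containing 20 nM camptothecin, exposed to pin-transferred compounds, and grown at 37 °C for at least 48 hr. Viability was read as ATP luminescence.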
TDP1 inh: TDP1 (human) enzyme inhibition; Q9NUW8; 0.28% of 350,000 active; recombinant TDP1, AlphaScreen DNA substrate cleavage; Potency, µM (doses to about 130 µM), hits mostly inhibitors; also: nearly all actives have a fitted effect of over 40% in size
Target sequence (Q9NUW8 whole entry, looked up): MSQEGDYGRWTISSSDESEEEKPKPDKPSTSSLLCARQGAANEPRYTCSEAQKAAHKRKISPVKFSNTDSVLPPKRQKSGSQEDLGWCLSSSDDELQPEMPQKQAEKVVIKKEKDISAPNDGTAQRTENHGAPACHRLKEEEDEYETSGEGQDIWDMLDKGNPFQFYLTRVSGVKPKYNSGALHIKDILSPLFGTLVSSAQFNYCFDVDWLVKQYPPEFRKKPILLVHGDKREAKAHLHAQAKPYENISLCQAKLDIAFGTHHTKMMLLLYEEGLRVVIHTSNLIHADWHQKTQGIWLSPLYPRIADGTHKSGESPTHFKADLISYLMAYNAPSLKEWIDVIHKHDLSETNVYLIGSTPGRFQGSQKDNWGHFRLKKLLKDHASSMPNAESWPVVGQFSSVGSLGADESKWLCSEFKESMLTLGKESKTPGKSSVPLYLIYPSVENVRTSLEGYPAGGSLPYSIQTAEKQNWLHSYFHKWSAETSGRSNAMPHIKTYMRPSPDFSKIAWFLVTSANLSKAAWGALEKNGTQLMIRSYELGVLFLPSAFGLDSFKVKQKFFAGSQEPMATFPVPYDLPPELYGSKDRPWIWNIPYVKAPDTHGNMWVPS
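Signal: AlphaScreen proximity between streptavidin donor and anti-FITC acceptor beads on intact substrate. Reaction: Tdp1 1 nM, substrate 15 nM final, 5 min RT after 15 min compound preincubation.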
TGFb inhibitor: blocks TGF-b signaling | HepG2 CAGA-GFP TGF-b/SMAD3 reporter, GFP fluorescence, 18 h; TGF-beta stimulated, 500 pg/mL final | Potency, µM (titrated, usually from 46.1 µM), usual class: inhibitors | 1.2% of 410,000 active | AID 588855; also: nearly all actives have a fitted effect of over 65% in size
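Smad-responsive CAGA-GFP expression was quantified in HEPG2 cells exposed to compounds and 500 pg/mL final TGF-beta for 18 h at 37 degrees C; unstimulated wells defined full inhibition.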
HepG2 viability: HepG2 cytotoxicity, counter-screen for TGF-b inhibitors; HepG2 CAGA-GFP viability, ATP luminescence, 18 h; Potency, µM (highest dose often 46.1 µM), usual class: cytotoxic; 0.76% of 410,000 active; AID 588856
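HepG2 CAGA-GFP cells (1000/well, DMEM with 1% FBS) received compound, then TGF-beta at 500 pg/mL final, and were incubated 18 hours at 37 degrees C. Viability was read by CellTiter-Glo luminescence. Media-only wells were set as complete cell-killing and DMSO as no toxicity.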
Numbers stand for hits; n = inactive; u = inconclusive; x = not tested or not shown; [ ] = another dose, or the depositor's remark. Unless noted, calls follow the shape of the dose curve; as a rule, active = well fitted curve in the direction sought with a large enough effect; inconclusive = small, poorly fitted or top-dose-only effect, or another doubt; inactive = no such curve, though single readings can be large; an effect the other way counts as inactive or inconclusive.

SMILES | IL1B secr inh | DT40 TDP1 no CPT | TDP1 cell CPT | TDP1 inh | TGFb inhibitor | HepG2 viability
CCCC(NC(=O)COc1cc2c(c3oc(=O)cc(C)c13)CCC(C)(C)O2)C(=O)O (stereo unspecified) | n | n | n | x | n | n
COc1ncccc1C(=O)N1CCCC(C(=O)Nc2cccc(-c3ccc(F)cc3)c2)C1 (stereo unspecified) | n | 11.6µM | 20.6µM | x | n | n
O=C(CCCC(=O)c1ccccc1)NCCc1ccccc1 | n | n | n | x | n | n
CCCCC(=O)Nc1cccc(-c2csc(-c3ccccc3)n2)c1 | -79 | u | u | n | u | n
CO/C(N)=C(\C#N)N=Cc1ccccc1Cl | n | n | n | n | n | n
CN(CC(=O)Nc1cccc(F)c1)C(=O)/C=C/c1ccc(S(=O)(=O)N2CCCCCC2)cc1 | u | u | u | x | n | n
N=C1C(c2nc3ccccc3c(=O)[nH]2)=C(O)CN1CCc1ccccc1 | n | 6.5µM | 2.6µM | 71µM | n | n
Cc1ccc(CSc2ncc(Cl)c(C(=O)Oc3ccccc3F)n2)cc1 | x | n | n | n | n | n
O=C(CN1C(=O)C(=O)c2ccccc21)c1ccc(Cl)cc1 | n | 3.3µM | 5.8µM | n | n | n
NC(=O)c1c(NC(=O)CS(=O)(=O)c2ccc(Cl)cc2)sc2c1CCCC2 | x | u | u | n | u | n
Cc1cccc(C)c1NC(=O)COc1ccc2c(C)c(Cc3ccccc3)c(=O)oc2c1C | n | u | 16µM | n | n | n
NC(=O)c1ccsc1NC(=O)COC(=O)Cc1ccsc1 | n | u | u | n | n | n
CCOC(=O)C1=CCC(c2cccc3ccccc23)N(S(=O)(=O)c2ccc(C)cc2)C1 (stereo unspecified) | n | 18µM | 15µM | x | n | n
COc1ccccc1Nc1nc(N)nc(CCl)n1 | -100.1 | 13µM | 18.4µM | x | n | n
CCOC(=O)c1cccc(NC(=O)c2cc3sccc3n2C)c1 | n | 21µM | u | n | n | n
COc1cccc(NC(=O)c2cc(-c3ccco3)nc3ccccc23)c1 | n | u | n | x | n | n
COc1cccc(NC(=O)CCN2CCN(c3ccccc3)CC2)c1 | x | 10µM | u | x | n | n
Cc1cccc2c(=O)cc(C)n(CC(N)=O)c12 | n | n | n | x | n | n
O=S(=O)(Cc1cc(Cl)nc(-c2ccncc2)n1)c1ccccc1 | -97 | u | u | n | n | n
CC(C)Cn1nnnc1S(=O)(=O)CCc1ccccc1 | x | x | x | n | x | x
COc1cc(OC)c(OC)cc1/C=C/c1nc2cc3ccccc3cc2c(=O)n1-c1ccc(F)cc1F | x | 8.2µM | 12µM | n | u | n
CCC(c1nnnn1C1CCCC1)N(Cc1cccs1)Cc1cc2cc(C)ccc2[nH]c1=O (stereo unspecified) | -54 | 21µM | 18µM | n | n | n
C=C1C=C(C(F)F)n2ncc(C(=O)N3CCCCC3)c2N1 | x | n | n | x | n | n
COc1cc(NC(=O)Cn2nc(C(F)(F)F)c(Br)c2C)cc([N+](=O)[O-])c1 | n | 21µM | 15µM | n | u | n
COC(=O)COc1cc(OCC(=O)OC)c2c(-c3ccccc3)cc(=O)oc2c1 | n | n | n | n | n | n
SMILES | IL1B secr inh | DT40 TDP1 no CPT | TDP1 cell CPT | TDP1 inh | TGFb inhibitor | HepG2 viability
O=C(Cn1ncc2c1-c1ccccc1OC2)N1CCc2ccccc21 | n | u | u | n | n | n
O=C(C[C@H]1C/C=C\CC[C@H](Cc2ccc(F)cc2)C(=O)OC[C@H]2CCCN2C1=O)N[C@@H](CO)Cc1ccccc1 | n | 15µM | u | n | u | n
CCN(C(=O)c1cnc2ccc(C)cn2c1=O)c1ccccc1 | x | n | n | n | n | n
CCOc1cccc(-c2cc(-c3n[nH]c(=S)n3CC)c3ccccc3n2)c1 | n | u | n | n | n | n
C=CCN(c1ccccc1)S(=O)(=O)c1cccc(C(=O)Nc2ncccc2O)c1 | n | n | n | n | n | n
CCC(=O)c1ccc(OCC(=O)NCCC2=CCCCC2)c(OC)c1 | n | u | u | n | n | n
Cc1nn(-c2ccc(N3CCCC3)nn2)c(C)c1CCC(=O)Nc1ccc(F)c(Cl)c1 | x | 26µM | 18µM | n | u | n
COc1ccc(-c2ccc(C(=O)Nc3ccc(NC(C)=O)cc3)c3occc23)c(C)c1 | n | u | u | x | n | n
COc1ccc(N2C(=O)[C@@H]3C[C@H]2CN3Cc2cccn2-c2ccccn2)cc1Cl | x | n | n[9.04 µM] | x | x | x
CC(C)CC(=O)N/C(N)=N/c1nc2ccccc2o1 | n | 29µM | u | n | n | n
COc1ccc(-c2cccc3c2OC(CNC(=O)c2ccccc2-n2cccn2)C3)nn1 (stereo unspecified) | x | u | n[9.04 µM] | x | x | x
COc1ccc(OC)c(NS(=O)(=O)c2ccc(-c3cc(C)no3)s2)c1 | x | 0.581µM | 1.3µM | n | n | n
COc1ccc(-c2nc3ccccc3c(=O)n2Cc2ccc(CNC(=O)CO)cc2)cc1COc1ccc(NC(C)=O)cc1 | x | x | x | 79µM | x | x
CCc1nc2ccc(C(=O)NCCN3CCNC3=O)cn2c1N(CCC(C)C)CCN(C)C | n | n | n | x | n | n
C[C@H](CO)N1C[C@H](C)[C@H](CN(C)Cc2ccncc2)Oc2ccc(NC(=O)Nc3ccc(C(F)(F)F)cc3)cc2CC1=O | n | 4.6µM | 3.3µM | n | 13µM | n
CC1CCN(CC(=O)Nc2nc(-c3ccccc3)cs2)CC1 | n | u | u | x | u | n
CCOc1ccccc1CNC(=O)Cn1ccc2cc(S(=O)(=O)N3CCCCCC3)ccc21 | u | 2.9µM | 8.2µM | n | u | n
Cc1ccc(C2(CCNS(=O)(=O)c3ccc(C)cc3)CCOC(C(C)C)C2)cc1 (stereo unspecified) | n | u | u | n | u | n
CCOC(=O)Cc1ccc(NC(=O)Nc2nnc(N3CCCCC3C)s2)cc1 (stereo unspecified) | x | 12µM | 12µM | n | 11µM | n
O=C(c1ccco1)N1CCN(C(=O)c2ccc(CS(=O)c3ccc(Cl)cc3)o2)CC1 (stereo unspecified) | n | n | n | n | n | n
CSc1nc(C)c2c(n1)N(c1ccc(C(C)C)cc1)CC2 | n | 21µM | u | n | n | n
